Only some compounds are listed: those with a hit (about 15% of all), similar ones and a draw of the others.
ELG1 repair inh – ELG1-dependent DNA repair inhibition. 330,000 compounds, 2.3% hits. Potency, µM (doses to about 46.1 µM), for the others: top-dose activity change, negative = inhibition, hits mostly inhibitors. HEK293T ELG1-luciferase reporter, luminescence, 16 h; DNA damage induced by 5-fluorouridine; also: nearly all actives have a fitted effect of over 55% in size
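Quantitative HTS, concentration-response format. 2,000 cells/well co-treated with 5-fluorouridine and compound, 16 hr in 5% CO2 at 37 °C; ONE-Glo luminescence read after 30 min.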
RORgamma inh – inhibitors of mouse ROR gamma transcriptional activity; P51450; Drosophila S2 Gal4-RORgamma UAS-luciferase reporter, 20 h; Potency, µM (top dose mostly 53.6 µM), inactives show at the highest dose activity change, negative = inhibition, usual class: inhibitors; 310,000 compounds, 5.4% hits; also: nearly all actives have a fitted effect of over 60% in size
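Luminescence from a UAS-regulated Photinus luciferase reporter in stably transfected Drosophila Schneider cells is measured; decreased signal marks ROR gamma inhibition. Fusion expression is induced by 700 uM copper sulfate for 20 hr.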
TDP1 cell noCPT – qHTS for Inhibitors of human tyrosyl-DNA phosphodiesterase 1 (TDP1): qHTS in cells in absence of CPT; DT40 Tdp1-/- hTDP1 cells, no CPT, ATP luminescence, 48 h; Potency, µM (top dose mostly 46.2 µM), for the others: at the highest dose activity change, negative = growth inhibition, most hits filed as inhibitors; 420,000 compounds, 15% hits; AID 686978, 2013; also: nearly all actives have a fitted effect of over 55% in size
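A cellular qHTS used chicken DT40 cells lacking endogenous Tdp1 but carrying stably transfected human TDP1. Compounds were applied without camptothecin, and cell growth kinetics were judged by ATP-dependent luminescence after ≥48 hr.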
DT40 TDP1 CPT – DT40-hTDP1 cell growth loss with CPT; 420,000 compounds, 12% hits; chicken DT40 Tdp1-/-;hTDP1 cells + 20 nM CPT, ATP luminescence, 48 h; Potency, µM (highest dose often 46.2 µM), for inactives: at the highest dose activity change, negative = growth inhibition, usual class: inhibitors; AID 686979; also: nearly all actives have a fitted effect of over 55% in size
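Chicken DT40 Tdp1-/- cells complemented with human TDP1, 400 cells/well, exposed to compounds plus 20 nM camptothecin for at least 48 h at 37 C; viability read as ATP content by CellTiter-Glo luminescence.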
ALOX12 inh – inhibitors of human 12S-lipoxygenase ALOX12; P18054; purified 12hLO, xylenol orange hydroperoxide absorbance; Potency, µM (highest dose often 108 µM), without a hit: top-dose activity change, negative = inhibition, actives largely listed as inhibitors; 580,000 compounds, 1.1% hits; AID 1671190
Target sequence (P18054 whole entry, looked up): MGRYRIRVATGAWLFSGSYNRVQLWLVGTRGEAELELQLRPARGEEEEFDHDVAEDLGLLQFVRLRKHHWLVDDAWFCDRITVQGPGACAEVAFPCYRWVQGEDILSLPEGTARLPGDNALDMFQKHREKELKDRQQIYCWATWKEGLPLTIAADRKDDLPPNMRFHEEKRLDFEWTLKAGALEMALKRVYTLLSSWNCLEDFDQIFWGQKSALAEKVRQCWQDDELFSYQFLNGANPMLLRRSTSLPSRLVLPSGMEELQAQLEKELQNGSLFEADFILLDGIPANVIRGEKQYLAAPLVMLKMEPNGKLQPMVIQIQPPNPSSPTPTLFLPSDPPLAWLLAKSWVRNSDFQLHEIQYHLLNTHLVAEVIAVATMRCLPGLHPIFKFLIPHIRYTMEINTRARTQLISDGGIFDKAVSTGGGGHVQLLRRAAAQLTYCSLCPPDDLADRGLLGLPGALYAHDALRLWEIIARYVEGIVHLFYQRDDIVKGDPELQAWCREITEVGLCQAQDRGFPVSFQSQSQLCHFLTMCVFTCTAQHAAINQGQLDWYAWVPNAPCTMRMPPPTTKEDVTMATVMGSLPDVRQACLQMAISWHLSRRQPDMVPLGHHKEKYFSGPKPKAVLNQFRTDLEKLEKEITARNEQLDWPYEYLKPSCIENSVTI
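Purified human 12hLO at 150 nM in 25 mM Hepes, 0.01% Triton X-100, pH 7.0, preincubated 15 min at room temperature with compound. Reaction started with 40 uM arachidonic acid, 30 min at room temperature. Hydroperoxide measured by Fe-xylenol orange, 573/405 nm absorbance ratio.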
VP16 counter – counter-screen for ROR gamma inhibitors: Gal4-VP16 reporter; AID 2546; Potency, µM (doses to about 53.6 µM), for inactives: at the highest dose activity, negative = inhibition, actives largely listed as inhibitors; 310,000 compounds, 3.5% hits; Drosophila S2 Gal4-VP16 UAS-luciferase, luminescence, 20 h;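 also: Gal4-VP16 expression switched on by copper sulfate through the metallothionein promoter; nearly all actives have a fitted effect of over 50% in size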
ELG1 FLuc counter – luciferase inhibition in cell-free luciferin readout for ELG1 hits; shares compounds with ELG1 repair inh; cell-free firefly luciferase luminescence counter-screen, ViewLux; 350 compounds, 3% hits; AID 624247; Potency, µM (top dose mostly 46.1 µM), for inactives: at the highest dose activity change, negative = inhibition, usual class: inhibitors
ELG1 Luc conf – human ELG1 repair inhibition, luciferase-tagged ELG1 confirmation. AID 624248. 670 compounds, 68% hits. shares compounds with ELG1 repair inh. HEK293T ELG1-luciferase levels, luminescence; cells co-treated with 5-fluorouridine. Potency, µM (doses to about 46.1 µM), inactives show at the top dose activity change, negative = inhibition, actives largely listed as inhibitors; also: nearly all actives have a fitted effect of over 55% in size
ELG1 MMS Luc – inhibits ELG1-dependent repair under MMS stimulation in HEK293T cells; shares compounds with ELG1 repair inh; HEK293T luciferase-tagged ELG1 level, MMS stimulated; Potency, µM (series often up to 46.1 µM), for the others: at the highest dose activity change, negative = inhibition, most hits filed as inhibitors; 670 compounds, 53% hits; AID 624249; also: nearly all actives have a fitted effect of over 60% in size
ELG1 5FU viab – confirmation of ELG1 repair inhibitors: viability with 5FU; Potency, µM (top dose mostly 46.1 µM), without a hit: at the top dose activity change, negative = viability loss, usual class: cytotoxic; cell viability with 5-FU, ELG1-dependent repair; shares compounds with ELG1 repair inh; 670 tested, under 10 active;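 also: ELG1-luc HEK293T cells cotreated with 5-fluorouridine at 10 µM final; viability measured 16 h after compound addition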
ELG1 MMS cell – confirmation of ELG1 repair inhibitors: viability with MMS. Potency, µM (doses to about 46.1 µM), for inactives: at the highest dose activity change, negative = viability loss, actives largely listed as cytotoxic. Cell viability with MMS, ELG1-dependent DNA repair. 670 compounds, 33% hits. shares compounds with ELG1 repair inh;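 also: ELG1-luc HEK293T cells co-treated with 10 µM MMS; viability read 16 h after compound addition; nearly all actives have a fitted effect of over 60% in size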
ELG1 unstim viab – counter-screen for ELG1 repair inhibitors: unstimulated cell viability; shares compounds with ELG1 repair inh; cell viability counter-screen, unstimulated, luminescence; Potency, µM (highest dose often 45.9 µM), for inactives: top-dose activity change, negative = loss of viability, actives largely listed as cytotoxic; AID 624252; 900 compounds, 8% hits;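 also: compound exposure lasted 16 hours before reading; nearly all actives have a fitted effect of over 55% in size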
FLuc biochem – inhibits purified firefly luciferase, counter-screen for ELG1 hits; shares compounds with ELG1 repair inh; 350 compounds, 10% hits; Potency, µM (doses to about 57.5 µM), without a hit: top-dose activity, negative = inhibition, actives largely listed as inhibitors; purified firefly luciferase, luminescence counter-screen
Starred values were filed as active, the others as inactive; [ ] = dose if it differs, or a comment. Calls follow the shape of the dose curve; as a rule, active = well fitted curve in the direction sought with a large enough effect; inconclusive = small, poorly fitted or top-dose-only effect, or another doubt; inactive = no such curve, though single readings can be large; an effect the other way counts as inactive or inconclusive. % is scaled to controls: 0 for no effect and ±100 for the full control effect; potency is read from the fitted curve at half-maximal effect.

`CCC(=O)Nc1ccc(C(=O)NN=C(C)C)cc1` gave ALOX12 inh -21%.
Screening Cc1nn(-c2ccccc2)c(N2CCCC2)c1/C=N/n1cnc2scc(-c3ccccc3)c2c1=O returned ELG1 repair inh 13µM*, RORgamma inh -6%, TDP1 cell noCPT 13µM*, DT40 TDP1 CPT 10µM*, ALOX12 inh 416%, VP16 counter 1%, ELG1 FLuc counter 2%, ELG1 Luc conf 4.5µM*, ELG1 MMS Luc inconclusive, ELG1 5FU viab 6%, ELG1 MMS cell -9%, ELG1 unstim viab inconclusive and FLuc biochem -4%.
`COc1ccc(-c2noc(CCCCC(=O)N3CCN(c4cc(C)ccc4C)CC3)n2)cc1` gave ELG1 repair inh inconclusive, TDP1 cell noCPT 2.9µM*, DT40 TDP1 CPT 4.1µM*, ALOX12 inh 12%, ELG1 Luc conf inconclusive, ELG1 MMS Luc 1.3µM*, ELG1 5FU viab -4%, ELG1 MMS cell 1.1µM* and ELG1 unstim viab 14µM*.
Cc1ccc(C)c(N2CCN(C(=O)CCc3nc(-c4cccc(Cl)c4)no3)CC2)c1 was read as ELG1 repair inh inconclusive, TDP1 cell noCPT -20%, DT40 TDP1 CPT inconclusive, ALOX12 inh -29% and ELG1 unstim viab -7%.
For CCOCCOC(=O)c1[nH]c2c(c1C)C(=O)CC(c1cc(OC)c(OC)c(OC)c1)C2 (stereo not drawn) the results were ELG1 repair inh 4.1µM*, RORgamma inh inconclusive, TDP1 cell noCPT 9.2µM*, DT40 TDP1 CPT 10µM*, ALOX12 inh 0%, VP16 counter inconclusive, ELG1 Luc conf 10µM*, ELG1 MMS Luc 6.3µM*, ELG1 5FU viab -5%, ELG1 MMS cell inconclusive and ELG1 unstim viab inconclusive.
